Reference: PubChem BioAssay (EPA / NIEHS)
Results filed as inconclusive are left out. Activity calls are given as the source filed them. How the source made its calls: active means hit-call score of the fitted dose curve at least 0.9, where 1 is the maximum; inconclusive means response in the unintended direction; inactive means score below 0.9.

Assay: Tanguay_ZF_120hpf_AXIS_legacy: (Legacy) Oregon State University Tanguay Lab 120 Hour Post-fertilization zebrafish Assay for Body Axis Malformation (AID 2283635);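 on AC50: potency for an increased fraction of larvae scored with body axis malformation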
Description: Tanguay_ZF_120hpf_legacy is a whole embryo, multiplexed endpoint assay using zebrafish larvae exposed for 120 hours post fertilization on a 96-well plate.Tanguay_ZF_120hpf_AXIS_legacy is one of one assay component(s) measured or calculated from the Tanguay_ZF_120hpf_legacy assay. It is designed to make measurements of zebrafish development as detected with brightfield microscopy of developing zebrafish embryos.Data from the assay component Tanguay_ZF_120hpf_AXIS_legacy was analyzed into 1 assay endpoints. This assay endpoint, Tanguay_ZF_120hpf_AXIS_legacy, was analyzed in the positive analysis fitting direction relative to DMSO as the negative control and baseline of activity. Using a type of morphology reporter, gain-of-signal activity can be used to understand changes in developmentals as they relate to the whole embryo. To generalize the intended target to other relatable targets, this assay endpoint is annotated to the zebrafish development intended target family, where the subfamily is body axis morphogenesis.
Zebrafish husbandry: Tropical 5D wild-type adult zebrafish were housed in at an approximate density of 1000 per 100 gallon tank at the Sinnhuber Aquatic Research Laboratory, Oregon State University, Corvallis, OR. Each tank was kept at standard laboratory conditions of 28C on a 14-h light/10-h dark photoperiod in fish water consisting of reverse osmosis water supplemented with a commercially available salt (Instant Ocean). Spawning funnels were placed into the tanks the night prior, and embryos were collected and staged. To increase bioavailability, the chorion was enzymatically removed using pronase (63.6mg/ml, >/= 3.5U/mg, Sigma-Aldrich: P5147) at 4 hours post fertilization (hpf) using a custom automated dechorionator.Chemical exposures: Six hpf dechorionated embryos were placed 1 embryo per well in a 96-well plate prefilled with 90 ul of EM using automated embryo placement systems (AEPS). Ten microliters of each row of dilution plate 2 was added to 2 exposure plates. The final DMSO concentration used was 0.64% (vol/vol). Thirty-two embryos were also exposed to 5uM trimethyltin chloride (positive control). Plates were sealed to prevent evaporation and foil covered to reduce light exposure and kept in a 28C incubator. Embryos were statically exposed until 120 hpf. At 24 hpf, embryos were assessed for photomotor response using a custom photomotor response analysis tool (PRAT) and for developmental toxicity endpoints (MO24: mortality at 24 hpf, DP: developmental progression, SM: spontaneous movement, and NC: notochord distortion). At 120 hpf, locomotor activity was measured using Viewpoint Zebralab and assessed for 18 endpoints. Zebrafish acquisition and analysis program (ZAAP), a custom program designed to inventory, acquire, and manage zebrafish data, was used to collect developmental endpoints as either present or absent (i.e., binary responses were recorded). If mortality occurred for an embryo (at either 24 or 120 hpf), the non-mortality endpoints were not measured.

Q: For `O=C(O)C(F)(F)C(F)(F)C(F)(F)C(F)(F)C(F)(F)C(F)(F)C(F)(F)C(F)(F)F`, which outcome is on record?
A: The outcome was “inactive”.

Q: For `CCCCCCCCCC[N+](C)(C)CCCCCCCCCC`, which outcome is on record?
A: The outcome was “inactive”.

Q: For `CN(C)CCO`, which outcome is on record?
A: The outcome was “inactive”.

Q: For `CCC(C)(CC)c1cc(NC(=O)c2c(OC)cccc2OC)on1`, which outcome is on record?
A: The outcome was “inactive”.

Q: For `CCC(C)(c1ccc(O)cc1)c1ccc(O)cc1`, which AC50 is on record?
A: The AC50 was 46.9 µM (active).

Q: For `Cc1ccc(O)c(C)c1`, which outcome is on record?
A: Its outcome is “inactive”.

Q: Which outcome does the source give for `CCOC(=O)C(O)(c1ccc(Cl)cc1)c1ccc(Cl)cc1` here?
A: The outcome was “inactive”.

Q: Which outcome does the source give for `CCCCCCCCOC(=O)c1ccccc1C(=O)OCCCCCCCC` here?
A: Its outcome is “inactive”.

Q: For `CC(C)(c1ccccc1)c1ccc(O)cc1`, which outcome is on record?
A: The outcome was “inactive”.

Q: For `O=S(=O)(O)C(F)(F)C(F)(F)C(F)(F)C(F)(F)C(F)(F)C(F)(F)F`, which outcome is on record?
A: The outcome was “inactive”.

Q: With `C=CC(N)=O` as the compound, how does the outcome read?
A: The outcome was “inactive”.

Q: For `CC(C)(O)C(=O)Nc1ccc([N+](=O)[O-])c(C(F)(F)F)c1`, which AC50 is on record?
A: The AC50 was 6.35 µM (active).

Q: For `CN(C)c1nc(=O)n(C2CCCCC2)c(=O)n1C`, which outcome is on record?
A: Its outcome is “inactive”.

Q: With `CC(C)C(=O)OCC(C)(C)C(OC(=O)C(C)C)C(C)C` (stereo not given) as the compound, how does the outcome read?
A: Its outcome is “inactive”.

Q: For `O=C(NC(=O)c1c(F)cccc1F)Nc1cc(Cl)c(OC(F)(F)C(F)F)c(Cl)c1`, which outcome is on record?
A: The outcome was “inactive”.

Q: With `CCC(=O)O[C@H]1CC[C@H]2[C@@H]3CCC4=CC(=O)CC[C@]4(C)[C@H]3CC[C@]12C` as the compound, how does the outcome read?
A: Its outcome is “inactive”.

Q: For `COc1ccc(O)c(C(C)(C)C)c1`, which outcome is on record?
A: Its outcome is “inactive”.

Q: Which outcome does the source give for `CCCN(CCC)N=O` here?
A: Its outcome is “inactive”.

Q: Which outcome does the source give for `Cc1cccc(C)c1N` here?
A: Its outcome is “inactive”.

Q: For `N#Cc1ccc(N(CC(N)=O)CC(F)(F)F)cc1C(F)(F)F`, which outcome is on record?
A: The outcome was “inactive”.

Q: For `O=S(=O)(O)C(F)(F)C(F)(F)C(F)(F)C(F)(F)F`, which outcome is on record?
A: Its outcome is “inactive”.

Q: Which outcome does the source give for `Cc1cccc([N+](=O)[O-])c1` here?
A: The outcome was “inactive”.

Q: Which outcome does the source give for `c1cc2ccc3cccc4ccc(c1)c2c34` here?
A: Its outcome is “inactive”.

Q: Which outcome does the source give for `Nc1ccc(-c2ccc(N)cc2)cc1` here?
A: Its outcome is “inactive”.

Q: With `Oc1ccc(Cl)cc1Cl` as the compound, how does the outcome read?
A: The outcome was “inactive”.

Q: Which AC50 does the source give for `Oc1ccc(C(c2ccc(O)cc2)(C(F)(F)F)C(F)(F)F)cc1` here?
A: Its AC50 is 58.3 µM (active).

Q: Which outcome does the source give for `Clc1ccc(C(c2ccccc2Cl)C(Cl)(Cl)Cl)cc1` (stereo not given) here?
A: Its outcome is “inactive”.

Q: With `Cc1cc(-c2ccc(N)c(C)c2)ccc1N` as the compound, how does the outcome read?
A: The outcome was “inactive”.

Q: Which outcome does the source give for `Cc1ccccc1[N+](=O)[O-]` here?
A: Its outcome is “inactive”.

Q: For `Clc1ccc(Cl)cc1`, which outcome is on record?
A: The outcome was “inactive”.

Q: For `CC1=C2C[C@H]3[C@@H](CC=C4C[C@@H](O)CC[C@@]43C)[C@@H]2CC[C@]12O[C@@H]1C[C@H](C)CN[C@H]1[C@H]2C`, which AC50 is on record?
A: The AC50 was 0.33 µM (active).

Q: For `O=C(N[C@H]1CN2CCC1CC2)c1cc2ccoc2cn1`, which outcome is on record?
A: Its outcome is “inactive”.

Q: With `O=C(O)C(F)(F)C(F)(F)C(F)(F)C(F)(F)C(F)(F)F` as the compound, how does the outcome read?
A: The outcome was “inactive”.

Q: Which outcome does the source give for `Cc1ccccc1CO[C@@H]1C[C@@]2(C(C)C)CC[C@]1(C)O2` here?
A: Its outcome is “inactive”.

Q: With `Nn1cnnc1` as the compound, how does the outcome read?
A: Its outcome is “inactive”.

Q: Which outcome does the source give for `ClC(Cl)=C(c1ccc(Cl)cc1)c1ccc(Cl)cc1` here?
A: The outcome was “inactive”.

Q: Which outcome does the source give for `CCC(C)c1cc([N+](=O)[O-])cc([N+](=O)[O-])c1O` (stereo not given) here?
A: Its outcome is “inactive”.

Q: Which outcome does the source give for `NS(=O)(=O)C(F)(F)C(F)(F)C(F)(F)C(F)(F)C(F)(F)C(F)(F)C(F)(F)C(F)(F)F` here?
A: Its outcome is “inactive”.

Q: For `CCNc1nc(NC(C)C)nc(SC)n1`, which outcome is on record?
A: Its outcome is “inactive”.

Q: Which outcome does the source give for `O=C(O)C(F)(F)C(F)(F)C(F)(F)C(F)(F)C(F)(F)C(F)(F)C(F)(F)C(F)(F)C(F)(F)F` here?
A: The outcome was “inactive”.
